Laboratory results published in the supplement of paper PMC11732987, “Enantioselective OTUD7B fragment discovery through chemoproteomics screening and high-throughput optimisation” (Communications Chemistry, 2025).

Legend:
Experiment in all cases: log2 ratio of Biotin-Ahx-Ub-VS probe labelling (fragment/DMSO); higher = less target engagement (more negative = stronger competition), active = hit call of the paper (q ≤ 0.05, log2 ratio ≤ -1)
Settings in all cases: compound concentration: 200 uM; treatment time: 3 h
USP42 = target: T1, USP42 (UniProt Q9H9J4)
T1 sequence (whole entry): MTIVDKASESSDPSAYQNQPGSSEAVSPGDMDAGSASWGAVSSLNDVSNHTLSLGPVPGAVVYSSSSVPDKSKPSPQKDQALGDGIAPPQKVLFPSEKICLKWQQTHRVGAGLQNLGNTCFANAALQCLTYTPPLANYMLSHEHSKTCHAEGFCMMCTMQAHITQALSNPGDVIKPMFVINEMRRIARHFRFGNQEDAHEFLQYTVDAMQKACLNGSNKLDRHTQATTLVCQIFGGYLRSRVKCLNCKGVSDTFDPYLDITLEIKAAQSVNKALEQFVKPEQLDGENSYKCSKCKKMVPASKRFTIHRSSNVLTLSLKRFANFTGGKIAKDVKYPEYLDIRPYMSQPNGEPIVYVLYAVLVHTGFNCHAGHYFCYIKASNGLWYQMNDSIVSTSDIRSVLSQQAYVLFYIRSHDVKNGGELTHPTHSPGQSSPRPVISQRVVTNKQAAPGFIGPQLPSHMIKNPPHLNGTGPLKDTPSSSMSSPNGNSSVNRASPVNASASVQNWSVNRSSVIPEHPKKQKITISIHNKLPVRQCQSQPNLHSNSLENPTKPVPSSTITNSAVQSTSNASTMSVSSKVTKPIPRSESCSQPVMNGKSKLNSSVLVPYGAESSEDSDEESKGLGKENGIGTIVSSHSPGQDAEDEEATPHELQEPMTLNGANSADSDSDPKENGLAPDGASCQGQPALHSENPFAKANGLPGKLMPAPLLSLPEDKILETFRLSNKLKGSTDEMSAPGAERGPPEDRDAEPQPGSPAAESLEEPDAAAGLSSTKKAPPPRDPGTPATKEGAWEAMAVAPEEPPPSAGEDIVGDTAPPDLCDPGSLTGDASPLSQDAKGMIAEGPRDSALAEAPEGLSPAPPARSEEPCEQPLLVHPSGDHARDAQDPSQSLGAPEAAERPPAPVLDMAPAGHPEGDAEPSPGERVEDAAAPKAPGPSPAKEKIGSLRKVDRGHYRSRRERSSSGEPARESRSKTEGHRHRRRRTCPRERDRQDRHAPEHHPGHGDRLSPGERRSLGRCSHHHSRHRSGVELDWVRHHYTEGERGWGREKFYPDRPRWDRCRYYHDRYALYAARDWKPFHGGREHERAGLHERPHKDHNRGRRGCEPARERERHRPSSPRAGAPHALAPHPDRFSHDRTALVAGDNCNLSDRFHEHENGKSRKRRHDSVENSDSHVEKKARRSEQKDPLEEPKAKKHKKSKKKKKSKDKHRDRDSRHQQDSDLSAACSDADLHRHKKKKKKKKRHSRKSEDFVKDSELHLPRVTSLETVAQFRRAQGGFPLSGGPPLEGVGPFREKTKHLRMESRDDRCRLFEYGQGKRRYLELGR
Procedure, shortened: (§1)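 Global-median-normalised Spectronaut label-free quantities were compared by unpaired t-test, and values are average log2 ratios of fragment over vehicle. Only proteins with ≥2 unique peptides were used. HEK293T lysate (495 µg per sample) was treated in triplicate with fragment at 200 µM or vehicle for 3 h and then with Biotin-Ahx-Ub-VS at 0.5 µM final for 1 h. Labelled DUBs were then NeutrAvidin-enriched, digested with LysC and trypsin, and run by diaPASEF LC-MS/MS.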

USP46 = USP46 (UniProt P62068)
Procedure, shortened: as §1

USP47 = target: T2, USP47 (UniProt Q96K76)
T2 sequence (whole entry): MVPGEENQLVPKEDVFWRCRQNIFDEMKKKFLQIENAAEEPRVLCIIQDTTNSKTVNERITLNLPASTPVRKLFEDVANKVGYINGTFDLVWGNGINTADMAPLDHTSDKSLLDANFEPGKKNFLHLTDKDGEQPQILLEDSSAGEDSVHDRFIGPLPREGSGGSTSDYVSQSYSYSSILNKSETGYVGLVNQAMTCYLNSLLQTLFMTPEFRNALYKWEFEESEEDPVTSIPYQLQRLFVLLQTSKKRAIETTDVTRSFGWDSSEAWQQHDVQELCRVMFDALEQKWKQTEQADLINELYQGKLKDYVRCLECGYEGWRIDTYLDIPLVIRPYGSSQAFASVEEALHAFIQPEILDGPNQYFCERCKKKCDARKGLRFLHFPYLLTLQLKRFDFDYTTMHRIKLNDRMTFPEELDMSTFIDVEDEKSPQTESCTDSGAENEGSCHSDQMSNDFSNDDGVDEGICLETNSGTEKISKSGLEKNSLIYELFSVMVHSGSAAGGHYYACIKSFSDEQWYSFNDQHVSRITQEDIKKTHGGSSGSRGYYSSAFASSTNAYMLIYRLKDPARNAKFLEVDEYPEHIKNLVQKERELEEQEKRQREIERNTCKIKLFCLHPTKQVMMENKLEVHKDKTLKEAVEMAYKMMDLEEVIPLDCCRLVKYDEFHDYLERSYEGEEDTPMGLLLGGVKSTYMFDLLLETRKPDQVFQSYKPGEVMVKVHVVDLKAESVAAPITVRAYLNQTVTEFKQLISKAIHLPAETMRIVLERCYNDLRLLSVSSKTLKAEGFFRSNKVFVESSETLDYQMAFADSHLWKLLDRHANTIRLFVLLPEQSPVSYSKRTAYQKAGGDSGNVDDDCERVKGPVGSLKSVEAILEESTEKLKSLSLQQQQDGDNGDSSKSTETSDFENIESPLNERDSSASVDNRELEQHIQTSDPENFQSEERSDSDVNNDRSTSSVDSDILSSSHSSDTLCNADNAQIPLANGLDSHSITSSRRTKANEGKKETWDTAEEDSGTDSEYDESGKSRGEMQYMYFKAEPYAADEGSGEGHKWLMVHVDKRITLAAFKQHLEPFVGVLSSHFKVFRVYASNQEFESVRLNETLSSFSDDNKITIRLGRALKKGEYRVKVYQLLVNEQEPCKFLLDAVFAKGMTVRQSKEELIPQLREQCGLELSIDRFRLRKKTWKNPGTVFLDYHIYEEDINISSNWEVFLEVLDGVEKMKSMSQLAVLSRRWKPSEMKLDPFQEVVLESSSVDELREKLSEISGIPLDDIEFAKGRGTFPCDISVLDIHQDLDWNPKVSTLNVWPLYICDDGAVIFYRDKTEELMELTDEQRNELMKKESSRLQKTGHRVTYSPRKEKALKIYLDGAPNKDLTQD
Procedure, shortened: as §1

USP48 = target: T3, USP48 (UniProt Q86UV5)
T3 sequence (whole entry): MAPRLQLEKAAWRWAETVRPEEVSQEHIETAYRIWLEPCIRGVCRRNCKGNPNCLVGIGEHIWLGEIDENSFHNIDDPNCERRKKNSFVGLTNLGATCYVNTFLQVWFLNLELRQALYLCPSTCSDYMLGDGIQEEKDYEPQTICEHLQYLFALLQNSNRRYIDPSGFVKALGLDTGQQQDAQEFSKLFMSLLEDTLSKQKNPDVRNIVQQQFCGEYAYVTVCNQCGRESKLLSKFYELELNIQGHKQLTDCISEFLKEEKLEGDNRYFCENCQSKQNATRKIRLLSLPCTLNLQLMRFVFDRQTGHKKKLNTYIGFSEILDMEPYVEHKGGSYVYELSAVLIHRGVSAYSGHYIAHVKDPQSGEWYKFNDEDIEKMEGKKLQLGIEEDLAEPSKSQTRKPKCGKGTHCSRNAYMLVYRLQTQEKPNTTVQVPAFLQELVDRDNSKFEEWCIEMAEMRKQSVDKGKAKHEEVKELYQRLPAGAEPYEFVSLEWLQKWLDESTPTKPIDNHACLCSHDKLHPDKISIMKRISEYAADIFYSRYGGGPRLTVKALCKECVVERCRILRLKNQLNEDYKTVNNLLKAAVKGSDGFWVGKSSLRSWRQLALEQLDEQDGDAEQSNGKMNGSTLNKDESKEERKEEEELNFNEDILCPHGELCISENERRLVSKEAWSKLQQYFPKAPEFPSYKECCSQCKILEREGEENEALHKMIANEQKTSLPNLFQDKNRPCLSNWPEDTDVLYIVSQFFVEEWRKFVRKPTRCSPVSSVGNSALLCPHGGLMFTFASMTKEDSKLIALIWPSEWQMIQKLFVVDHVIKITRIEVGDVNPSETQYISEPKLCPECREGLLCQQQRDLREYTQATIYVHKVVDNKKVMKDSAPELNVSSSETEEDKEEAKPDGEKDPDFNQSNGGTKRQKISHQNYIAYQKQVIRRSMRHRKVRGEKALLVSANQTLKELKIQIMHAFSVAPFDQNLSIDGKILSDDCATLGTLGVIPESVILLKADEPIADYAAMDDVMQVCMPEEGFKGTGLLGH
Procedure, shortened: as §1

USP5 = target: T4, USP5 (UniProt P45974)
T4 sequence (whole entry): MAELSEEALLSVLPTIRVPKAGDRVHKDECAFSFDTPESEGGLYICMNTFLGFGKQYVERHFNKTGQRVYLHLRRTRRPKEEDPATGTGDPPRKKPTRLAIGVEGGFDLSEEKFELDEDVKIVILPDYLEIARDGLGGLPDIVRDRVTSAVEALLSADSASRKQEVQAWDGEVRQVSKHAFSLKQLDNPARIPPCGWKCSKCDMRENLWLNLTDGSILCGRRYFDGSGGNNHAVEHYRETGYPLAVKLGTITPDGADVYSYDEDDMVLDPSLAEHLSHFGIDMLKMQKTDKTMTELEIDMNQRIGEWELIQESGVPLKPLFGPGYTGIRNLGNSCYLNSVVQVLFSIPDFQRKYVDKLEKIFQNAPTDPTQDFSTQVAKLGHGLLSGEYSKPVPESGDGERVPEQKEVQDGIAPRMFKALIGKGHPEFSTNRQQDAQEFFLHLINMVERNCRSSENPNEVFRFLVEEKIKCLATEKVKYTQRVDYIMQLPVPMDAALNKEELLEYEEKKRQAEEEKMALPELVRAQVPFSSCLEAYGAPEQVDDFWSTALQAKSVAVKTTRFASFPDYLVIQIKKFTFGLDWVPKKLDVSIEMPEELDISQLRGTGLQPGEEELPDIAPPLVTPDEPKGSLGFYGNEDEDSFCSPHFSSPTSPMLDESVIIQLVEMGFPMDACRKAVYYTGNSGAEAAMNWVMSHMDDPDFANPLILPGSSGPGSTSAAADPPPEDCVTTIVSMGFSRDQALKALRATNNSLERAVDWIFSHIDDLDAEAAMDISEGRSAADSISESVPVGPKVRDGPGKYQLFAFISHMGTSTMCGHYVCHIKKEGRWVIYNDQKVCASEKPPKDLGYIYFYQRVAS
Procedure, shortened: as §1

USP54 = USP54 (UniProt Q70EL1)
Procedure, shortened: as §1

USP7 = USP7 (UniProt Q93009)
Procedure, shortened: as §1

USP8 = target: T5, USP8 (UniProt P40818)
T5 sequence (whole entry): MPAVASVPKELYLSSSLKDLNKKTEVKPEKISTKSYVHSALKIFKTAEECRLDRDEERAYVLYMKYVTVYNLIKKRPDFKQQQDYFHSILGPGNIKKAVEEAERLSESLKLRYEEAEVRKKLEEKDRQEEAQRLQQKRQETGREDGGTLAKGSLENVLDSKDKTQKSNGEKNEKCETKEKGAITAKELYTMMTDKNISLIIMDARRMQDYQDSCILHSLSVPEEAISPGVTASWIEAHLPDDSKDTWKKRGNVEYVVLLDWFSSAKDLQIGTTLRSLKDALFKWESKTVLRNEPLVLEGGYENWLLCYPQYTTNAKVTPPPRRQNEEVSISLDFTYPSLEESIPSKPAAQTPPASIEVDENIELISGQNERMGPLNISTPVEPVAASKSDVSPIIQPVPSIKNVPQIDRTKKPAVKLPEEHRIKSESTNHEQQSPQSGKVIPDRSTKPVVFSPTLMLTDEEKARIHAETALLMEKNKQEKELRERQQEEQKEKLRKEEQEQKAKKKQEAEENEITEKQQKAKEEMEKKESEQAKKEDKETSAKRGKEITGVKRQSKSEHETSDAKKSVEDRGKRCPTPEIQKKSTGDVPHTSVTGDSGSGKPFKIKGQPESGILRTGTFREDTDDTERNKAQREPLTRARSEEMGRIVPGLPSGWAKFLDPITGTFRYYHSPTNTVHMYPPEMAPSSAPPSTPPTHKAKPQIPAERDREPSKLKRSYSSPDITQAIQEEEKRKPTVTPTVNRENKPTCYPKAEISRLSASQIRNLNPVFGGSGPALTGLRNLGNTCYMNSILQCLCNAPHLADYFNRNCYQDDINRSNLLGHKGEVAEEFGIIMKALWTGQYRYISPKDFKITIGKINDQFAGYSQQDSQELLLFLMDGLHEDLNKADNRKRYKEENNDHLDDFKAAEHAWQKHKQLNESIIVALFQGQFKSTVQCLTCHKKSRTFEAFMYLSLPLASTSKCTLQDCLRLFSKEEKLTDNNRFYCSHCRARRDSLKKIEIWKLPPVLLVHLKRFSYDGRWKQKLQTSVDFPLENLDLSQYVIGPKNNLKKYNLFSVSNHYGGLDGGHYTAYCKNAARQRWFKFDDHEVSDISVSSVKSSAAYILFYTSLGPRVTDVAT
Procedure, shortened: as §1

USP9X = USP9X (UniProt Q93008)
Procedure, shortened: as §1

UniProt O00487 = target: UniProt O00487
Procedure, shortened: as §1

Measured: log2 ratio of Biotin-Ahx-Ub-VS probe labelling

UniProt O00487, sequence (O00487 whole entry): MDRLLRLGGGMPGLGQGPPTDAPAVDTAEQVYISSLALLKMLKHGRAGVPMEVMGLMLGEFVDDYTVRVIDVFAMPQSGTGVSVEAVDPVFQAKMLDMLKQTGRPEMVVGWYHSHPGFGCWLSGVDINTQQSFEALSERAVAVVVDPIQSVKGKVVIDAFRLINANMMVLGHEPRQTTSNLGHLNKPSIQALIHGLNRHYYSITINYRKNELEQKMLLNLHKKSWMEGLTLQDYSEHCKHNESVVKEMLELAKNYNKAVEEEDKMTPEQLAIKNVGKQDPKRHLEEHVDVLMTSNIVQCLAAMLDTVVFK
USP9X, sequence (Q93008 whole entry): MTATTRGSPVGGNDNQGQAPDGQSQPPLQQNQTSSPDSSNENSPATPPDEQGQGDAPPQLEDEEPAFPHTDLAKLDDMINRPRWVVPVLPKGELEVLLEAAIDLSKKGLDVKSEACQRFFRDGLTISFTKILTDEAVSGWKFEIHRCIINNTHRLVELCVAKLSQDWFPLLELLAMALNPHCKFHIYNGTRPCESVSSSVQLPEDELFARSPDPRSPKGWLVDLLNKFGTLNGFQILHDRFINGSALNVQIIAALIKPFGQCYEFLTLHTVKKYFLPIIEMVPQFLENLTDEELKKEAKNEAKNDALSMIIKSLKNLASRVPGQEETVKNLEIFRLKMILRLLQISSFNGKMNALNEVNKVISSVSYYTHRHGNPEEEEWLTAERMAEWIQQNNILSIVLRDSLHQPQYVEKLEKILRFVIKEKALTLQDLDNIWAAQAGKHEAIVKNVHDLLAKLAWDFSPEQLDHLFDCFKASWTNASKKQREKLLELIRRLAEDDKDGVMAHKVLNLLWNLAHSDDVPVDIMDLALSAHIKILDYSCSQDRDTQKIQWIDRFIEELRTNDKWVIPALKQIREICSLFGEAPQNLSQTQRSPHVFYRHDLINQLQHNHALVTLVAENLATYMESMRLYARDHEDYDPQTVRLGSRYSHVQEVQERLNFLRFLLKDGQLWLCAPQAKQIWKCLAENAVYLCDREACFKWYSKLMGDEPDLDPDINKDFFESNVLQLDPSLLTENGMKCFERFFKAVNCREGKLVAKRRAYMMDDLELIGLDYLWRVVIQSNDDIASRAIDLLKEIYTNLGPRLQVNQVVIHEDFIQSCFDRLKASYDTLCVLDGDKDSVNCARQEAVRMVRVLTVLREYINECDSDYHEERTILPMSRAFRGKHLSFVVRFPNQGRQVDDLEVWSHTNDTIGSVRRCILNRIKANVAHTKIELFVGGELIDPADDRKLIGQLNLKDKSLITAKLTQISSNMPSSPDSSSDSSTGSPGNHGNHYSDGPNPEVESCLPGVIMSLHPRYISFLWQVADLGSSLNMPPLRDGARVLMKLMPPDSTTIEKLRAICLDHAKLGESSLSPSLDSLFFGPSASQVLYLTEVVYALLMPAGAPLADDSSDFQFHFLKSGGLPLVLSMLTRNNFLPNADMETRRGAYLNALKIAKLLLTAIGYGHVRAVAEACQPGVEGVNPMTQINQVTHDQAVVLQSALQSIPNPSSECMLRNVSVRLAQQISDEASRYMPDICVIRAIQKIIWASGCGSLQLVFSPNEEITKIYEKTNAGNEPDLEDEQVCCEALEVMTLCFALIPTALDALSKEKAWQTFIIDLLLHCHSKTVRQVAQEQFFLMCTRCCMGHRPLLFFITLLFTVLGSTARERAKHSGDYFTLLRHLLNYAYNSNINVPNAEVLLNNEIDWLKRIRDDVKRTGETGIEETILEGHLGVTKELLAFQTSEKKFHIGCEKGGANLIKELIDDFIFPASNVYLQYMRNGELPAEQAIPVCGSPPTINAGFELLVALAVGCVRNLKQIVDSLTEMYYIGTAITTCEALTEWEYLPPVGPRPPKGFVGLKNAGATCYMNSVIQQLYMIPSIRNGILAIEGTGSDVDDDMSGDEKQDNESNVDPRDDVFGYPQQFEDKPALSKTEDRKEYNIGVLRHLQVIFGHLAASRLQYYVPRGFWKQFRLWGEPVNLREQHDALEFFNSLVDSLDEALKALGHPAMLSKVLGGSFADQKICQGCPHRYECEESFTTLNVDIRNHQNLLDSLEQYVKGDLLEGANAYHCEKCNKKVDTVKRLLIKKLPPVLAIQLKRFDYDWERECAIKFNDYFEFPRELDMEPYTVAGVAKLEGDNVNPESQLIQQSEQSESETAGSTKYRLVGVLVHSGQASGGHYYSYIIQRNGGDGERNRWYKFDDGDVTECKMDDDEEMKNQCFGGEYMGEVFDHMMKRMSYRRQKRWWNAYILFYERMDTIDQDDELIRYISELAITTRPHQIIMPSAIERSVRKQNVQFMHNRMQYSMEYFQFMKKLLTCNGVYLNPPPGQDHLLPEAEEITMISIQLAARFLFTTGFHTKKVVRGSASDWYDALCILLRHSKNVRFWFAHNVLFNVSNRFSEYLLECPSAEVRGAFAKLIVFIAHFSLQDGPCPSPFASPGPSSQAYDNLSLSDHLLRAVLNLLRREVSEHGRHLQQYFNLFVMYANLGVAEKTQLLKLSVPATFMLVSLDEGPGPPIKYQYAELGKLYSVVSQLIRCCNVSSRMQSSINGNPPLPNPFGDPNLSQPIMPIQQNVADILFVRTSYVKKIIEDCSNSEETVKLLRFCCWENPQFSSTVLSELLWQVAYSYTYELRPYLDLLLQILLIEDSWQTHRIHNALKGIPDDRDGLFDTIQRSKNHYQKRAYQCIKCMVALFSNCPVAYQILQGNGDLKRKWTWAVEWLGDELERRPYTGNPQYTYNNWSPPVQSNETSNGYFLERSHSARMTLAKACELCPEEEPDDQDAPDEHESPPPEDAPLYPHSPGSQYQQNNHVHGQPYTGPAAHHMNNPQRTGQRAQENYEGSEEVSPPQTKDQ
USP46, sequence (P62068 whole entry): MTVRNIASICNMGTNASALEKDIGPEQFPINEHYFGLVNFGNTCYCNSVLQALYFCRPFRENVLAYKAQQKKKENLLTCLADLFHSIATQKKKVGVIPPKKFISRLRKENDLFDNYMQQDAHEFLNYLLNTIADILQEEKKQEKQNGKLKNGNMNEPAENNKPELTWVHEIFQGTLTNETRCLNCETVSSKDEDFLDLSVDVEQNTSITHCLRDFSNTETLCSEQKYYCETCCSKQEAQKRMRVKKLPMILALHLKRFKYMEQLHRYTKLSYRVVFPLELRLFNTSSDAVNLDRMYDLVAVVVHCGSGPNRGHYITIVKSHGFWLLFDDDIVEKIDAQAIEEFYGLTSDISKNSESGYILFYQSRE
USP54, sequence (Q70EL1 whole entry): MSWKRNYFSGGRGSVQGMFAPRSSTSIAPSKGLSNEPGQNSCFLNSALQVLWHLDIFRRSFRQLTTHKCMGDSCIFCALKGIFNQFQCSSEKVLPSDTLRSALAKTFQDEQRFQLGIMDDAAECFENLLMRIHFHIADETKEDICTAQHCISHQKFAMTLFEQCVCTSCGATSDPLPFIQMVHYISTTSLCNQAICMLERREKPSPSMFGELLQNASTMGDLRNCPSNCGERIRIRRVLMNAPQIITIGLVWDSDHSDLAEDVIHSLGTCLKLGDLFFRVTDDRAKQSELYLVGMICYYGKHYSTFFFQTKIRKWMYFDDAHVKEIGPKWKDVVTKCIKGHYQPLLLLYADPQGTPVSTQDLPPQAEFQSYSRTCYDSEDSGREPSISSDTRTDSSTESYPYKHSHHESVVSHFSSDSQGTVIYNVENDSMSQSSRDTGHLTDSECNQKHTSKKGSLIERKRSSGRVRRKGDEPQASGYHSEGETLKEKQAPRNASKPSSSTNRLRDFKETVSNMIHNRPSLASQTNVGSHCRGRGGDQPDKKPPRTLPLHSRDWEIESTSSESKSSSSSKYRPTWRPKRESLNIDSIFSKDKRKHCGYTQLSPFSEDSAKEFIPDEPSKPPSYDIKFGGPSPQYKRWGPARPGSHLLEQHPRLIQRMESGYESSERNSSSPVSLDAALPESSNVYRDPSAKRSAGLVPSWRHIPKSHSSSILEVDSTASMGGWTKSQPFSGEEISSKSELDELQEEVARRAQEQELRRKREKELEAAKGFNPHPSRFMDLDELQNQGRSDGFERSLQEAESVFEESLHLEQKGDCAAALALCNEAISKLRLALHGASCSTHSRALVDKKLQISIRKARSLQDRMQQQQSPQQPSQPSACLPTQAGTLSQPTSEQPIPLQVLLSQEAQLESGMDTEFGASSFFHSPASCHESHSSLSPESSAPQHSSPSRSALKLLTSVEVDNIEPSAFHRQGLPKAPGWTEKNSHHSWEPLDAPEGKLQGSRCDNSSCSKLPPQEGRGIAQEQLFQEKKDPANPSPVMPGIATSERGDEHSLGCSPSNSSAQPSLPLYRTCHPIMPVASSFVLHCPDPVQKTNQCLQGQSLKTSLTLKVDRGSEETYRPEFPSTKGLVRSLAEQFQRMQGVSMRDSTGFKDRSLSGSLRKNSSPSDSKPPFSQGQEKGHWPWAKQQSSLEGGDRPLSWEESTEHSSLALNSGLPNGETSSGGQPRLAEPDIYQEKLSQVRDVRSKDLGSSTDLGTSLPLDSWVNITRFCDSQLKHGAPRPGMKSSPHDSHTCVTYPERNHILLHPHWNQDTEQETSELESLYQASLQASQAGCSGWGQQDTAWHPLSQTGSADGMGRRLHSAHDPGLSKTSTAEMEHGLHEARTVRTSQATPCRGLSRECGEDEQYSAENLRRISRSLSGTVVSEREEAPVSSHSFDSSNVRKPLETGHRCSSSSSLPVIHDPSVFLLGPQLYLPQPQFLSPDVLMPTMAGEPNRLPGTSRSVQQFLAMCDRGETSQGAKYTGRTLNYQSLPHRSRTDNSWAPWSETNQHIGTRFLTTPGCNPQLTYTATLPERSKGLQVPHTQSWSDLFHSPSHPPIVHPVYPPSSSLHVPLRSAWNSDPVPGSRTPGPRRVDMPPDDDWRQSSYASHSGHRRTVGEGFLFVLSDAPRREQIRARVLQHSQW

CC1(NC(=O)CCl)CCS(=O)(=O)C1 (stereo not given)
inactive: USP42 0.324 | USP46 -0.538 | USP47 -0.0229 | USP48 -0.544 | USP5 -0.73 | USP54 1.09 | USP7 -0.793 | USP8 -0.788 | USP9X -0.847 | UniProt O00487 -0.00664
